Compounds with a hit are over-represented: about 19% of the library has one in this group of screens.
HT1080 IDH1KD tx – kills HT-1080 cells with IDH1 knockdown. hit rate 2% among 360,000. Potency, µM (top dose mostly 46.1 µM), hits mostly cytotoxic. HT-1080 IDH1 knockdown viability, ATP luminescence, 48 h
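CellTiter-Glo luminescence after 48 h compound exposure at 37 degrees C of IDH1-knockdown HT-1080 cells in 5% FBS RPMI. %Activity scaled between DMSO wells and cell-free media wells, with curves fitted and assigned curve classes.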
ELG1 repair inh – inhibitors of ELG1-dependent DNA repair in HEK293T cells. HEK293T ELG1-luciferase reporter, luminescence, 16 h; DNA damage induced by 5-fluorouridine. Potency, µM (series often up to 46.1 µM), hits mostly inhibitors. hit rate 2.3% among 330,000. AID 504467; note: nearly all actives have a fitted effect of over 55% in size
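Cells (2,000 per well) received 5-fluorouridine plus test compound or DMSO and were incubated 16 hr at 37 °C, 5% CO2. Luciferase activity was read by luminescence 30 min after ONE-Glo addition; signal suppression marked inhibition of damage-induced ELG1 function.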
IL-1B inflam inh – inhibitors of inflammasome signaling (IL-1 beta secretion). hit rate 4.7% among 360,000. AID 743279. activity change, % at 57.5 µM. THP-1 LPS/ATP IL-1B secretion, AlphaLISA, 16 h; stronger effect = lower value; in the data active = activity change below about -50%; inconclusive = mostly about -30% to -49%
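Secreted IL-1B measured by AlphaLISA bead assay after 16 h compound exposure of THP-1 cells; compounds (final up to 57.5 uM) added 1 h before LPS (250 ng/mL) and ATP (1.25 mM) stimulation; lower signal means less secretion.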
HT1080NT lethal – kills 2HG-producing HT-1080-NT fibrosarcoma cells | Potency, µM (top dose mostly 46.1 µM), most hits filed as cytotoxic | HT-1080-NT fibrosarcoma viability, CellTiter-Glo ATP luminescence, 48 h | hit rate 1.6% among 360,000;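 note: NT is the 2HG producing partner of a matched IDH1 knockdown line; nearly all actives have a fitted effect of over 55% in size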
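Fibrosarcoma NT cells, 750 per well in 5% FBS RPMI, were exposed to compound for 48 hours. Viability: CellTiter-Glo luminescence.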
DT40 TDP1 CPT – DT40-hTDP1 cell growth loss with CPT; AID 686979; chicken DT40 Tdp1-/-;hTDP1 cells + 20 nM CPT, ATP luminescence, 48 h; hit rate 12% among 420,000; Potency, µM (titrated, usually from 46.2 µM), hits mostly inhibitors; note: nearly all actives have a fitted effect of over 55% in size
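Chicken DT40 Tdp1-/- cells complemented with human TDP1, 400 cells/well, exposed to compounds plus 20 nM camptothecin for at least 48 h at 37 C; viability read as ATP content by CellTiter-Glo luminescence.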
DT40 TDP1 no CPT – qHTS for Inhibitors of human tyrosyl-DNA phosphodiesterase 1 (TDP1): qHTS in cells in absence of CPT | DT40 Tdp1-/- hTDP1 cells, no CPT, ATP luminescence, 48 h | Potency, µM (series often up to 46.2 µM), most hits filed as inhibitors | hit rate 15% among 420,000; note: nearly all actives have a fitted effect of over 55% in size
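Cells were dispensed at 400 per well, compounds added by pin tool, plates incubated ≥48 hr at 37 °C, then CellTiter-Glo added for 30 min at room temperature before luminescence reading. Line: DT40 Tdp1-/- complemented with hTDP1; camptothecin omitted.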
Each line names hits and unclear results; the compound was inactive in the other large screens. Unless noted, calls come from the whole dose curve; as a rule, active = well fitted curve in the direction sought with a large enough effect; inconclusive = small, poorly fitted or top-dose-only effect, or another doubt; inactive = no such curve, though single readings can be large; an effect the other way counts as inactive or inconclusive.

COc1cccc(C(=O)C2CCCN(C(=O)CCC3=NNC(=O)CC3)C2)c1 (stereo not given)	none
Oc1ccc2ccccc2c1/C=N/n1cnnc1	none
O=C(Nc1nc(-c2ccc(Br)cc2)ns1)c1ccccc1F	DT40 TDP1 CPT inconclusive (no result: HT1080 IDH1KD tx, ELG1 repair inh, IL-1B inflam inh, HT1080NT lethal)
COc1cccc(-c2nc(CS(=O)(=O)CC(=O)NCCc3ccc(OC)cc3OC)c(C)o2)c1	ELG1 repair inh 23µM, IL-1B inflam inh inconclusive, DT40 TDP1 CPT 18µM, DT40 TDP1 no CPT 23µM
CCOC(=O)COn1c(-n2nc(C)cc2C)nc2ccccc2c1=O	ELG1 repair inh inconclusive, DT40 TDP1 CPT inconclusive, DT40 TDP1 no CPT 25.9µM
COc1cccc(/C=N/NC(=O)c2cnccn2)c1	ELG1 repair inh inconclusive
CSc1nc(C)cc(C)c1S(=O)(=O)c1ccccc1C	DT40 TDP1 CPT inconclusive, DT40 TDP1 no CPT inconclusive
Cc1nnc(SCC(=O)N(CCC#N)c2ccc3c(c2)OCCO3)s1	none
O=C(Nc1ccc(Cl)cc1)C1Cc2c(-c3cccc(F)c3)ccnc2O1 (stereo not given)	HT1080 IDH1KD tx inconclusive, IL-1B inflam inh -64, HT1080NT lethal inconclusive, DT40 TDP1 CPT inconclusive, DT40 TDP1 no CPT 18µM (no result: ELG1 repair inh)
O=C(C[N+]12CCCc3cccc(c31)CCC2)c1ccccc1	DT40 TDP1 CPT inconclusive, DT40 TDP1 no CPT 10µM (no result: HT1080 IDH1KD tx, ELG1 repair inh, IL-1B inflam inh, HT1080NT lethal)
Cc1cc(C)nc(Nc2nc(C(N)Cc3ccccc3)cs2)n1 (stereo not given)	HT1080 IDH1KD tx 7.3µM, HT1080NT lethal 5.8µM, DT40 TDP1 CPT 5.8µM, DT40 TDP1 no CPT 5.2µM (no result: ELG1 repair inh)
COc1ccc(-c2nc3c(c(SCC(=O)Nc4cccc(O)c4)n2)Cc2c(CO)cnc(C)c2O3)cc1	DT40 TDP1 CPT inconclusive, DT40 TDP1 no CPT 18.4µM
Cc1scc(C(=O)NNC(=S)NCC2CCCO2)c1-c1ccccc1 (stereo not given)	DT40 TDP1 no CPT inconclusive
Oc1c(Br)cc(/C=N/Nc2nncc3ccccc23)cc1Br	ELG1 repair inh inconclusive, DT40 TDP1 CPT inconclusive, DT40 TDP1 no CPT 23.1µM
CCC(C)NCCCCOc1ccc(Cl)cc1C (stereo not given)	HT1080 IDH1KD tx inconclusive, IL-1B inflam inh inconclusive, HT1080NT lethal inconclusive, DT40 TDP1 CPT inconclusive, DT40 TDP1 no CPT 20.6µM
Cc1ccc(CNC(=O)c2ccc([N+](=O)[O-])o2)cc1	HT1080 IDH1KD tx inconclusive, ELG1 repair inh inconclusive, IL-1B inflam inh inconclusive, HT1080NT lethal inconclusive, DT40 TDP1 CPT 16µM, DT40 TDP1 no CPT inconclusive
O=C(NCc1ccco1)C1CCN(c2nc3ccccc3n2Cc2ccc(F)cc2)CC1	ELG1 repair inh 18.4µM, IL-1B inflam inh inconclusive, DT40 TDP1 CPT inconclusive, DT40 TDP1 no CPT 16.4µM
O=C(CC(SCCO)c1ccc([N+](=O)[O-])cc1)c1ccco1 (stereo not given)	ELG1 repair inh inconclusive, IL-1B inflam inh inconclusive, DT40 TDP1 no CPT 15µM
N#CC1=C(N)Oc2ccccc2C12C(=O)Nc1n[nH]c(-c3ccccc3)c12 (stereo not given)	DT40 TDP1 no CPT inconclusive
Nc1nonc1C(=O)NCCNCc1cccc(Cl)c1Cl	none (no result: HT1080 IDH1KD tx, ELG1 repair inh, IL-1B inflam inh, HT1080NT lethal)
CC(=O)c1nnn(-c2nc(N)nc(N(c3ccccc3)c3ccccc3)n2)c1C	DT40 TDP1 CPT 29µM, DT40 TDP1 no CPT 15µM
N#Cc1ccccc1S(=O)(=O)N1CCN(C(=O)CN(Cc2ccco2)Cc2cccs2)CC1	DT40 TDP1 CPT inconclusive, DT40 TDP1 no CPT 16.4µM (no result: ELG1 repair inh)
Cc1ccc(S(=O)(=O)N2C[C@@H]3[C@H]4CC[C@H](C4)[C@@H]3[C@@H](C)C2CC(=O)c2ccccc2)cc1 (stereo not given in full)	HT1080NT lethal inconclusive, DT40 TDP1 CPT inconclusive, DT40 TDP1 no CPT 23µM
